Source: PubChem BioAssay AID2284367 (EPA ToxCast)
The source holds several records for some structures; these can differ, active in one and inactive in another. Activity calls are given as the source filed them. The calls were made as follows: active = hit-call score of the fitted dose curve at least 0.9, where 1 is the maximum; inactive = score below 0.9.

molecular target: human Peroxisome Proliferator-activated Receptor alpha (PPARa) Agonism, conducted at France lab site, PPARA (gene 5465) (UniProt Q07869); experiment: ERF_FR_NR_COA_hPPARA: Eurofins (ERF) Nuclear Receptor (NR) Functional Coactivator Assay for human Peroxisome Proliferator-activated Receptor alpha (PPARa) Agonism, conducted at France lab site
Sequence (Q07869 whole entry, looked up): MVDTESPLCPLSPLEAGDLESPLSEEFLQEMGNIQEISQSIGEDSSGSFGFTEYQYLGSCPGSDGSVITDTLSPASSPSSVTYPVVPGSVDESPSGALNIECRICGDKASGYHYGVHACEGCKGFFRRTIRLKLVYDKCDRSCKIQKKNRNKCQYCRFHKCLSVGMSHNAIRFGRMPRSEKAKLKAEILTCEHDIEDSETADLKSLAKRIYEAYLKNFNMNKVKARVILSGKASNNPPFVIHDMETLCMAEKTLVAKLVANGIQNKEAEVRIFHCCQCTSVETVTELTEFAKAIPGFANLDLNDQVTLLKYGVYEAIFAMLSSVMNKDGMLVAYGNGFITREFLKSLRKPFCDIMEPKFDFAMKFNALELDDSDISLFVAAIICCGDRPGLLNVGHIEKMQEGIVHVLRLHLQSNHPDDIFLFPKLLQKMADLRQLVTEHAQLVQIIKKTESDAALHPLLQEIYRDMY
Description: ERF_FR_NR_COA_hPPARA is a biochemical, single-readout assay that uses extracted gene-proteins in a cell-free assay. Measurements were taken 2 hours after chemical dosing in a 384-well plate. See PPARalpha Human NHR Functional Agonist Coactivator Assay, Cerep.ERF_FR_NR_COA_hPPARA is an assay component calculated from the ERF_FR_NR_COA_hPPARA assay. It is designed to measure FRET using a type of binding reporter as detected by fluorescence intensity of GW7647 with fluorimetry technology.Data from the assay component ERF_FR_NR_COA_hPPARA was analyzed at the assay endpoint, ERF_FR_NR_COA_hPPARA, in the positive analysis fitting direction relative to DMSO as the negative control and baseline of activity. Using a type of binding reporter, gain-of-signal activity can be used to understand changes in binding as they relate to gene PPARA. To generalize the intended target to other relatable targets, this assay endpoint is annotated to the nuclear receptor intended target family, where the subfamily is non-steroidal.
Human cells are incubated for 3 hours at room temprature with GW7647 as control activator. Test Sample Requirements: Minimum for 1) Screen: 75 ul of 10 mM stock or 1 mg (pre-weighed) powder (assuming FW =<500 and purity 100%).

Row | Compound | outcome | AC50
1 | O=S(=O)(O)C(F)(F)C(F)(F)C(F)(F)C(F)(F)C(F)(F)C(F)(F)F | inactive | 
2 | O=C(O)C(F)(F)C(F)(F)C(F)(F)C(F)(F)C(F)(F)C(F)(F)C(F)(F)F | inactive | 3.17 µM (active)
3 | O=C(Cl)C(F)(F)C(F)(F)C(F)(F)C(F)(F)C(F)(F)C(F)(F)F | inactive | 
4 | CC(C)(Oc1ccc(C(=O)c2ccc(Cl)cc2)cc1)C(=O)O | inactive | 
5 | O=C(O)C(F)(F)C(F)(F)C(F)(F)C(F)(F)C(F)(F)C(F)(F)F | inactive | 
6 | CN(CCOc1ccc(CC2SC(=O)NC2=O)cc1)c1ccccn1 (stereo not drawn) | inactive | 
7 | O=C(O)C(F)(F)OC(F)(F)C(F)(F)OC(F)(F)F | inactive | 
8 | O=C(CC(=O)C(F)(F)C(F)(F)C(F)(F)F)c1cccs1 | inactive | 
9 | O=C(O)CCC(F)(F)C(F)(F)C(F)(F)F | inactive | 
10 | O=S(=O)(O)C(F)(F)C(F)(F)C(F)(F)C(F)(F)C(F)(F)C(F)(F)C(F)(F)C(F)(F)F | inactive | 
11 | O=C(O)C(F)(F)C(F)(F)C(F)(F)C(F)(F)C(F)(F)C(F)(F)C(F)F | inactive | 
12 | O=C(O)C(F)(F)C(F)(F)C(F)(F)C(F)(F)C(F)(F)C(F)(F)C(F)(F)C(F)(F)Cl | inactive | 
